# Bioassay records (PubChem BioAssay)
# An excerpt weighted towards active compounds, which were near 19% of everything screened.
# Pf growth 48h = inhibits P. falciparum growth in the first generation, 48 h; P. falciparum luciferase growth in erythrocytes, 48 h; Potency, µM (doses to about 28.7 µM), for the others: top-dose activity change, negative = inhibition, actives largely listed as inhibitors; 5.9% of 310,000 active; AID 504832; also: potency is read from the fitted curve at half-maximal effect; % is scaled to controls: 0 for no effect and ±100 for the full control effect
#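 Firefly luciferase activity from engineered P. falciparum reports growth; inhibitors lower the luminescent signal. Cultures contained 2% hematocrit erythrocytes at 0.1% final parasitemia.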
# Cycloheximide cs = affects cycloheximide protein synthesis inhibition readout, counter-screen; cell reporter, cycloheximide protein synthesis inhibition counterscreen; AID 2314; 12% of 300,000 active; max response, %; in the data active = max response mostly above about 13%, no sharp cut-off; inactive = mostly below about 14%; also: read at 38.3 µM for the half of the compounds with a filed dose; 0% is about no effect
# MARV entry inh = Marburg virus entry inhibition. 1.8% of 300,000 active. Marburg virus pseudotyped entry inhibition, cell reporter. Potency, µM (series often up to 37.8 µM), inactives show top-dose activity change, negative = inhibition, actives largely listed as inhibitors; calls by dose curve; tested in HEK293 cells; also: potency is read from the fitted curve at half-maximal effect; % is scaled to controls: 0 for no effect and ±100 for the full control effect
# Pf growth 96h = P. falciparum growth inhibition at 96 hours | P. falciparum luciferase reporter growth, 96 h | Potency, µM (series often up to 28.7 µM), for inactives: top-dose activity change, negative = inhibition, hits mostly inhibitors | 6.9% of 320,000 active; also: potency is read from the fitted curve at half-maximal effect; % is scaled to controls: 0 for no effect and ±100 for the full control effect
#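 Cell-based qHTS: luciferase-tagged P. falciparum in erythrocytes (2% hematocrit, 0.05% parasitemia final) incubated with compounds for 96 hours, 37 C, 5% CO2; luciferase detection reagent then added and luminescence measured.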
# Shiga inhibitor = blocks Shiga toxin action in Vero cells | Vero cells, Shiga toxin protein synthesis inhibition reporter | inhibition, % at 38.7 µM | 9.2% of 290,000 active | AID 2315; in the data active = inhibition mostly above about 28%, no sharp cut-off; inactive = mostly below about 43%; also: 0% is about no effect
# Lassa entry inh = blocks Lassa virus binding to or entry into cells | Lassa virus pseudotype entry inhibition, cell reporter | AID 540256 | Potency, µM (doses to about 37.9 µM), for inactives: at the highest dose activity change, negative = inhibition, most hits filed as inhibitors | 1.2% of 300,000 active; calls by dose curve; tested in HEK293 cells; also: potency is read from the fitted curve at half-maximal effect; % is scaled to controls: 0 for no effect and ±100 for the full control effect; nearly all actives have a fitted effect of over 50% in size
# An asterisk follows results filed as active; i = inactive; ? = inconclusive; / = no result given; [ ] = another dose, or the depositor's remark. Unless noted, calls follow the shape of the dose curve; as a rule, active = well fitted inhibition curve with a large enough effect; inconclusive = small, poorly fitted or top-dose-only effect, or another doubt; inactive = no such curve, though single readings can be large or run the other way.
SMILES,Pf growth 48h,Cycloheximide cs,MARV entry inh,Pf growth 96h,Shiga inhibitor,Lassa entry inh
Cn1c(N)c(S(=O)(=O)NCc2ccc(Cl)cc2)c(=O)n(C)c1=O,-24%,-3,-4%[46.1 µM],23%,-4,4%
CCOC(=O)/C(C#N)=C\c1c(OCC)n(CC)c2ccccc12,?,-4,?,12µM*,-9,?
O=C(CNc1cccc2ccccc12)N/N=C/C(Br)=C/c1ccccc1,7%,-2,?,15%,-8,?
COc1ccccc1-c1nnc(SCc2nc3ccccc3s2)n1C,-2%,16,-1%,20%,26,-8%
Cc1ccc(-c2nnn(CC(=O)N(Cc3ccco3)C(C(=O)NC3CCCC3)c3cccs3)n2)o1 (stereo unspecified),13µM*,-2,-4%,?,-1,?
COC(=O)CSc1nnc2n1C(C)(C)Cc1ccccc1-2,1%,-1,14%,14%,-8,20%
COc1cccc(-c2cn(-c3cccc(C(F)(F)F)c3)c(=S)[nH]2)c1,10µM*,13,/,?,-3,/
CCNC(=O)COC(=O)COc1ccc(Cl)cc1C,-9%,-2,20%,0%,25,2%
COc1cc2c(cc1NC(=O)CSc1nc3cc(Cl)ccc3s1)oc1ccccc12,30%,-5,?,14%,-7,13%
CC(C)(C)NC(=O)C(c1c[nH]c2ccccc12)N(C(=O)Cn1nnc(-c2ccc(Cl)cc2)n1)c1ccccc1F (stereo unspecified),?,3,?,30%,4,?
Cc1ccc(C(=O)NCN2CCN(c3ccc(F)cc3)CC2)cc1,-15%,/,/,-26%,/,/
CN(C)Cc1cc(C(C)(C)C)cc(N2CCOCC2)c1O,/,/,0%[46.1 µM],/,/,1%[46.1 µM]
Cc1cc(N2CCOCC2)nc2ccc(NC(=O)CCC(=O)N3CCC(C)CC3)cc12,-18%,8,18%,31%,103,17%
O=C(CSCC(=O)N1CCOCC1)Nc1ccccc1,20%,-4,-3%[46.1 µM],16%,-2,9%
COC(=O)c1ccc(C23CC4(C2)[C@H](CN(Cc2cccnc2)[C@@H]4c2ccccc2)C3c2ccccc2)cc1 (stereo partly specified),7.4µM*,-3,/,8.3µM*,-6,/
O=S(=O)(NCCN1CCOCC1)c1ccc2c(c1)OCCO2,-16%,-2,27%[46.1 µM],38%,-22,-4%
Cc1cc(C)c2[nH]c(C(=O)Nc3ccc(F)cc3Br)cc2c1,-20%,34*,7%,-11%,67*,13%
O=C(Nc1cnccn1)c1ccc(F)cc1Cl,1%,-1,/,?,11,/
Cc1nc2ccc(NC(=O)[C@@H](NC(=O)c3c(F)cccc3F)C(C)C)cc2s1,2.1µM*,/,/,?,/,/
C=CCn1c(=O)/c(=C2/Sc3ccccc3N2CC)s/c1=C1/C(=O)NN=C1C,15µM*,15,/,89%,-6,/
C=CCn1c(N)c(C(=O)NCCC2=CCCCC2)sc1=S,15%,49*,?,-22%,106*,48%[14.3 µM]
Cc1ccnc(NS(=O)(=O)c2ccc(NC(=O)CN3C(=O)c4ccccc4S3(=O)=O)cc2)n1,0%,/,?,18%,/,?
Cc1ccc(NC(=O)CN2CCC(C(=O)c3ccc4c(c3)OCCO4)CC2)cc1,/,25,4%,14%,-8,?
O=C(CSc1nnc(NC(=O)c2ccccc2F)s1)Nc1ccccc1F,53%,35*,-3%[46.1 µM],21%,70*,/
CC1=NN(C(N)=S)C(=O)C1N=Nc1ccc(Cl)cc1 (stereo unspecified),?,33*,-24%,?,77*,-16%
SMILES,Pf growth 48h,Cycloheximide cs,MARV entry inh,Pf growth 96h,Shiga inhibitor,Lassa entry inh
Cc1cc(=O)oc2cc(OCCCC[n+]3ccccc3)ccc12,5.2µM*,11,?,?,-8,12%[46.1 µM]
CCOC(=O)CC1C(=O)NCCN1S(=O)(=O)c1ccccc1 (stereo unspecified),-1%,-3,-6%[46.1 µM],13%,-7,3%[46.1 µM]
O=C(COc1ccccc1Cl)N(Cc1cccs1)C1CCS(=O)(=O)C1 (stereo unspecified),-4%,-3,13%[46.1 µM],21%,-3,0.5µM*
COc1ccc(N2C(C(C)=O)=NN(c3ccccc3)C2c2cccs2)cc1 (stereo unspecified),/,-2,/,12µM*,-16,/
Cc1nc(-c2cccc(NC(=O)C(C)Oc3ccccc3)c2)cs1 (stereo unspecified),-10%,17,-2%,-12%,14,8.9µM*
O=C(OCC(=O)N1CCCCCC1)c1cccc(Cl)c1,-14%,/,/,6%,/,/
CC1CCCCC1NC(=O)C1CCN(c2c3c(nc4ncnn24)CCC3)CC1 (stereo unspecified),9.3µM*,-6,-26%,-8%,-3,4%
CCCCNC(=O)CCNS(=O)(=O)c1ccc(Br)cc1,21%,4,3%,15%,-7,?
COc1ccc(N2C3=[N+](CC2(C)O)c2ccccc2CC3)cc1 (stereo unspecified),15%,22*,-4%,/,12,13%
Cc1noc(C)c1S(=O)(=O)N1CCCC(C(=O)NCC2CCCO2)C1 (stereo unspecified),-3%,-2,-8%[46.1 µM],9.3µM*,-13,2%
COc1ccc(NC2=CC(=O)CC(c3ccc(C)cc3)C2)c(OC)c1 (stereo unspecified),/,/,-5%[46.1 µM],/,/,-32%
O=C(Nc1ccccc1Cl)c1ccc2c(=O)n3c(nc2c1)CCC3,332%,/,?,324%,/,?
CCNCC(=O)Nc1ccc(N2CCOCC2)cc1,-4%,-3,/,20%,-10,/
CCOC(=O)C(C#N)=C1CCN(Cc2ccccc2)CC1,/,7,/,7.4µM*,-1,/
CC(C)Oc1ccc(C(=O)N2CCCc3ccccc32)cc1,?,13,-4%,4%,27,-12%
CCN(CC)CCNc1nc2c(c(=O)[nH]c(=O)n2C)n1CC(O)COc1ccc(Cl)cc1Cl (stereo unspecified),?,-3,0%,12µM*,-5,13%
Cc1cccc(C)c1NC(=S)N1CCCN(Cc2ccc(F)cc2)C1,-16%,1,?,45%,-3,-24%[46.1 µM]
Cc1ccc(/C=N/Nc2cccc(C(=O)O)c2)s1,338%,86*,1.1µM*,i,126*,1.6µM*
OC(c1cc(-c2ccc(Cl)cc2)nc2ccccc12)C1CCCCN1 (stereo unspecified),0.037µM*,1,/,0.052µM*,-6,/
COCC(C)n1c(C)cc(C(=O)CSc2nc(C)c(C)c(C)n2)c1C (stereo unspecified),?,-1,-4%,?,-4,/
COc1ccc(CN2CCN(Cc3ccc(C(F)(F)F)cc3)CC2)c(OC)c1,-18%[0.00184 µM],-6,/,-14%,-4,/
O=C(CNS(=O)(=O)c1ccc(Br)s1)N1CCN(c2ccccc2F)CC1,/,/,-8%[46.1 µM],/,/,-21%[46.1 µM]
Cc1nc(CS(=O)(=O)c2ccc(Cl)cc2)cc(Sc2ccc(Cl)cc2)n1,3.3µM*,3,-10%,2.3µM*,0,-9%
Cc1c(C(=O)N(Cc2cccc(Br)c2)C2CCS(=O)(=O)C2)oc2ccccc12 (stereo unspecified),?,-10,/,13µM*,-6,/
